These results are taken from PubChem BioAssay.

Each structure is given as a SMILES string. The source made the active and inactive calls.

The nature of test [1]: binders of probe aFSTL3 on microarray, primary screen, stem cell growth factor project, biochemical, small-molecule microarray, fluorescence 635/667 (AID 1064).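 Note: measures binding of the biotinylated anti-FSTL3 antibody to printed compounds.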 Conditions: higher = more signal.
A short description of test [2]: binders from COS7 lysate, DM2A8 probe, primary screen, torsin A project, cell lysate, small-molecule microarray, fluorescence 635/667 (AID 1065). The settings on record: higher = more signal, COS7 lysate expressing mutant human TOR1A.
The nature of test [3]: binders of probe aFGF2 on microarray, primary screen, stem cell growth factor project, biochemical, small-molecule microarray, fluorescence 635/667 (AID 1067).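 Note: measures binding of biotinylated aFGF2 protein to printed compounds on slides; z-score merges feature fluorescence and signal-to-noise across triplicate slides.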 Conditions: higher = more signal.
Test [4] in a line: binders of probe aFGF10 on microarray, primary screen, stem cell growth factor project, biochemical, small-molecule microarray, fluorescence 635/667 (AID 1071).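 Note: score merges 667 nm spot intensity and signal to noise from triplicate slides.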 Conditions: higher = more signal.
The target of test [5] is Neurogenic locus notch homolog protein 2 (Homo sapiens) (UniProt Q04721). Description: Notch2 binders on small-molecule microarrays, primary screen, biochemical, small-molecule microarray, 635 nm fluorescence, stem cell growth factors (AID 1073). The settings on record: Notch2 binding, higher = more signal.
Test [6] addresses Pro-neuregulin-1, membrane-bound isoform (Homo sapiens) (UniProt Q02297). Description: NRG1 binders on small-molecule microarrays, primary screen, psychiatric disease protein project, biochemical, small-molecule microarray, fluorescence 635/667 (AID 1075).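 Note: score combines 667 nm spot fluorescence with signal to noise.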 Conditions: NRG1 binding, 635 nm fluorescence, higher = more signal.
Test [7] deals with Neuregulin-1 EGF-like domain. Description: binders of neuregulin-1 EGF-like domain, primary screen, biochemical, small-molecule microarray, 635 nm fluorescence (AID 1081).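 Note: binding of the protein to compounds printed on small-molecule microarray slides.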 The settings on record: small-molecule microarray binding, higher = more signal.
A short description of test [8]: FRG1 promoter luciferase signal modulators, primary screen, FRG1 inhibition for FSHD, cell-based, C2C12 myotubes, firefly/Renilla luciferase, luminescence (AID 1084). Conditions: higher = more signal, called active from +8 up or from −8 down.
Test [9] can be described thus: binders of probe aFST on microarray, primary screen, stem cell growth factor project, biochemical, small-molecule microarray, fluorescence 635/667 (AID 1086).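 Note: score merges 667 nm fluorescence with signal-to-noise of each printed compound spot.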 Conditions: higher = more signal.
Test [10] is described as follows: binders of probe aHhip on microarray, primary screen, stem cell growth factor project, biochemical, small-molecule microarray, fluorescence 635/667 (AID 1087).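 Note: score merges spot fluorescence at 667nm with spot signal to noise ratio.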 The settings on record: higher = more signal.

Neurogenic locus notch homolog protein 2 (Homo sapiens), sequence (Q04721 whole entry, looked up, canonical isoform): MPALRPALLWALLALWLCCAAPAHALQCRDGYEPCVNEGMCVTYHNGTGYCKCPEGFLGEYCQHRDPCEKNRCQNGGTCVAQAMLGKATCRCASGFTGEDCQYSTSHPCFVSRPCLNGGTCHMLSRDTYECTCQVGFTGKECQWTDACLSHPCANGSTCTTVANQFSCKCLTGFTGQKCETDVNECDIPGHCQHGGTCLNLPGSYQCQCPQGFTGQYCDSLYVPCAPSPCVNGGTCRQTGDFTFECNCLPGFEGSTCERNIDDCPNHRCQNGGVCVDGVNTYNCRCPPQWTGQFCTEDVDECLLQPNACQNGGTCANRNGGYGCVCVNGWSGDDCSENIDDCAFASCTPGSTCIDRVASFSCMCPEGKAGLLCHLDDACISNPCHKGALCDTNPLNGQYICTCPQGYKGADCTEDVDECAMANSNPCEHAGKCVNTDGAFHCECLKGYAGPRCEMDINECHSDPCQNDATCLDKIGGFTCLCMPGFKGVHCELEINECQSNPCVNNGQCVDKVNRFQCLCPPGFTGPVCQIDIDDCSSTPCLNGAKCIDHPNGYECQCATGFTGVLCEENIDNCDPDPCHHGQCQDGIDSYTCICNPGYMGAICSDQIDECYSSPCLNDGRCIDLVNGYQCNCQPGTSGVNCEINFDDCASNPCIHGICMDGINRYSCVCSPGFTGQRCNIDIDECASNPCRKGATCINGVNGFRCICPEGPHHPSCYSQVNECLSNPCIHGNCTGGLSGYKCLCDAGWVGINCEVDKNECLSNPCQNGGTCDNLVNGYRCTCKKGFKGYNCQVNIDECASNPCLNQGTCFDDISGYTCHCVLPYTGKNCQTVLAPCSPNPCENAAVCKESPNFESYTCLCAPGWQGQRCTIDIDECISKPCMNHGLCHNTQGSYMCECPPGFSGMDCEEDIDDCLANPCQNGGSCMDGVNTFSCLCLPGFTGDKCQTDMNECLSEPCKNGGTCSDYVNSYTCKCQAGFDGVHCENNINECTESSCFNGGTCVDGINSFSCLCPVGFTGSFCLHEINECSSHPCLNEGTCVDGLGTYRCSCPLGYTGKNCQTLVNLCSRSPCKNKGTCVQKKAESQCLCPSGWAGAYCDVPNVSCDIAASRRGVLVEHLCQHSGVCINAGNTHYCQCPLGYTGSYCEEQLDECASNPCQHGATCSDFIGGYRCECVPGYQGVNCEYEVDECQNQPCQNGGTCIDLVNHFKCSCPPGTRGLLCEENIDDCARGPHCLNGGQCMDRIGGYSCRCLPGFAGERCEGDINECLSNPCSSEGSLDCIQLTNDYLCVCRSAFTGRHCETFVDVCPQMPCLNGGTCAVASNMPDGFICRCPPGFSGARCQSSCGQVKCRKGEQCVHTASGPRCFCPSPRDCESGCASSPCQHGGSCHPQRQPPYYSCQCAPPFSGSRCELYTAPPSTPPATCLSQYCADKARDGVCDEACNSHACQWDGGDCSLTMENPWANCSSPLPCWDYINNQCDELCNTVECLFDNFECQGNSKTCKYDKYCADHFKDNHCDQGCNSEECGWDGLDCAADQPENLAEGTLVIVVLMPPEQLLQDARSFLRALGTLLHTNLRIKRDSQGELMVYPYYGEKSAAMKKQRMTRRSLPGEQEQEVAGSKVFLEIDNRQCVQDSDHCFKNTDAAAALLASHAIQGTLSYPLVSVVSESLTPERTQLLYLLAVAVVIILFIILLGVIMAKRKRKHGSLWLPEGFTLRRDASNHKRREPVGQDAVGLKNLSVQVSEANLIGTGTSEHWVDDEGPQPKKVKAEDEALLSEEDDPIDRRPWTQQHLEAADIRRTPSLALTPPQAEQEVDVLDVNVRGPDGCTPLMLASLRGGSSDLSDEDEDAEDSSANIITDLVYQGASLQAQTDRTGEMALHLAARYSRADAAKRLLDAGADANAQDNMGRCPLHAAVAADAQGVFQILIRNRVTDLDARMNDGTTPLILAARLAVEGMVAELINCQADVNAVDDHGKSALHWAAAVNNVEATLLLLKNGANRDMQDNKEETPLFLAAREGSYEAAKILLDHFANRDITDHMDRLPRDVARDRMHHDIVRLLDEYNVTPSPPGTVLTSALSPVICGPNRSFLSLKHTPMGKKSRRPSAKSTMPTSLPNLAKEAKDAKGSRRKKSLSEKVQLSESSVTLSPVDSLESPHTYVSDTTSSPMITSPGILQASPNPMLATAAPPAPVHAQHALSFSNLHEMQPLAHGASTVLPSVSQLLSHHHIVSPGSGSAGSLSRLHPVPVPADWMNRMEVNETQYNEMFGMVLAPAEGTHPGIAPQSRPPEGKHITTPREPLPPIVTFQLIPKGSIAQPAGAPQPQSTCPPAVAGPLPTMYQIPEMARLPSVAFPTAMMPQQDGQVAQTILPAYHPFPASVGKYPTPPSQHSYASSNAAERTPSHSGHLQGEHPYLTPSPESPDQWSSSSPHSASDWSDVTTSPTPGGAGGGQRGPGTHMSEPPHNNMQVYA
Pro-neuregulin-1, membrane-bound isoform (Homo sapiens), sequence (Q02297 whole entry, looked up, the tested form may be a part, canonical isoform): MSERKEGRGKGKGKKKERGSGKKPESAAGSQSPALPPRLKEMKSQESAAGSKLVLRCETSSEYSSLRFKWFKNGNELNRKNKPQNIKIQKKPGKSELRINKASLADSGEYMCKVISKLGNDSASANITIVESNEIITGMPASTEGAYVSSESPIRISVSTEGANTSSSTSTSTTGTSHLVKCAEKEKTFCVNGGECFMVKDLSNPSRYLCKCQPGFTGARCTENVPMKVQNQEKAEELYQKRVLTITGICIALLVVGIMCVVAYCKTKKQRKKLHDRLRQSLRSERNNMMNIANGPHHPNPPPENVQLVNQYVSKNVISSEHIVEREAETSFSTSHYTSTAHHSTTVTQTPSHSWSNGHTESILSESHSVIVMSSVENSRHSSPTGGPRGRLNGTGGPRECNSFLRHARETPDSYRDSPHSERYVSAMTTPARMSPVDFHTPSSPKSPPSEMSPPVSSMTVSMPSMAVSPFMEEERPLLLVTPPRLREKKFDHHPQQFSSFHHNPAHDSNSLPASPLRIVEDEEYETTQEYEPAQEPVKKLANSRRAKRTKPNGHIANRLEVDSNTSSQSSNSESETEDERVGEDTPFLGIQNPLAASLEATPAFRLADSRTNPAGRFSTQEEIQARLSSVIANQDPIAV

On to `C[N+](C)(C)CCCC[C@@H]1NC(=O)[C@@H]2C[C@H](C(=O)NCCCCCN)[C@H](c3ccc(O)cc3)N2C1=O`, for which the composite z-score was found to be 0.419 in [1]; 0.896 in [2]; 0.0522 in test [3]; 0.628 in test [4]; 1 in test [5]; 1.54 in test [6]. Moreover, the composite z-score in test [7] was 0.636; in [9], 1.19; in test [10], 0.266. The z-score in test [8] was -1.76 (inactive).

Take `COCCOC(=O)N1C(=O)[C@@]2(c3ccccc31)[C@H](C(=O)N1CCc3cc(OC)c(OC)cc3C1)[C@H]1C(=O)O[C@H](c3ccccc3)[C@H](c3ccccc3)N1[C@@H]2c1ccc(O)cc1`: the composite z-score in [1] was -0.159; in test [2], 0.706; in test [3], -0.0303; in [4] it was 0.647; in test [5] it was 1.28; in test [6] it was 0.832. Further, the figures for the composite z-score in test [7], in [9] and in test [10] were 1.26, -0.0345 and 0.0302, respectively. Besides, in test [8], the z-score is -2.26 (inactive).

`[N-]=[N+]=NCc1ccccc1[C@@H]1OC(c2ccc(OCCCO)cc2)=N[C@]1(CCS(=O)(=O)c1ccccc1)C(N)=O`: the composite z-score in test [1] was 0.339; in [2], 0.852; in test [3] it was 0.175; in [4] it was 0.647; in test [5] it was 1.33; in test [6], 2.06. Also, the composite z-score in [7] is 1.34; in test [9], 1.71; in test [10] it was -0.165. In test [8], the z-score was 1.81 (inactive).

For the molecule `C=C(CCCC)/C(=C/C[C@H](OC(C)=O)c1ccc(OCCO)cc1)c1cnc2ccccc2c1`, the composite z-score in test [1] is -0.173; in [2] it was 0.641; in [3], -0.115; in [4], 0.372; in [5], 1.21; in test [6], 1.32. Besides, the results for the composite z-score in test [7], in test [9] and in test [10] were 1.18, 0.703 and -0.0672, respectively. In addition, the z-score in [8] is -0.851 (inactive).

As to `CCCCN1CC=CC23O[C@@H]4C=CCOC(=O)[C@@H]4[C@H]2C(=O)N(CCCCCCO)[C@@H]3C1=O` (stereo not given in full), the composite z-score in test [1] is 1.22; in [2] it was -0.64; in test [3] it was -0.141; in [4] it was -1.34; in [5] it was -1.86; in test [6], 1.01. The composite z-score in test [7] is 1.3; in test [9] it was -0.581; in test [10], -0.134. For the same molecule, the z-score in test [8] was -0.0048 (inactive).

As to `COCCOC(=O)N1C(=O)[C@@]2(c3ccccc31)[C@H](C(N)=O)[C@H]1C(=O)O[C@H](c3ccccc3)[C@H](c3ccccc3)N1[C@@H]2c1ccc(O)cc1`, the composite z-score in test [1] is 0.0458; in test [2], 0.209; in [3] it was 0.0709; in test [4] it was 0.166; in test [5], -0.248; in [6], 1.32. Moreover, the composite z-score was 1.24 in test [7], -0.404 in [9] and 0.0215 in test [10]. Also, the z-score in test [8] is -0.939 (inactive).

In the case of `O=C(NCc1ccccc1)[C@@H]1c2ccccc2C(=O)N(C2Cc3ccccc3C2)[C@H]1c1ccc(CO)cc1`, the composite z-score in test [1] was found to be 0.335; in test [2], 0.0455; in [3] it was 0.0017; in test [4], 0.526; in test [5], 0.501; in test [6] it was 1.02. Moreover, the composite z-score was 0.971 in [7], 0.435 in test [9] and -0.181 in test [10]. Moreover, the z-score in test [8] was -2.38 (inactive).

With `CCOC(=O)[C@H]1C/C=C/C[C@H](C(=O)OCC)C(=O)O[C@H]2[C@@H](OC)O[C@H](CO)[C@@H](OC(=O)c3ccc(Br)cc3)[C@@H]2OC1=O`, the composite z-score in [1] is 0.0086; in [2], 0.014; in test [3] it was -0.0459; in [4], -0.0304; in test [5], -0.0686; in test [6], 0.132. The composite z-score in [7] is 0.517; in test [9], -0.0976; in [10] it was 0.0566. In test [8], the z-score was -0.0847 (inactive).

On to `COCCCNC(=O)[C@@]1(Cc2ccccc2)N=C(c2ccc(OCCCO)cc2)O[C@H]1c1ccccc1CN=[N+]=[N-]`, for which the composite z-score came out at 0.988 in test [1]; 1.35 in test [2]; 0.0762 in test [3]; 0.806 in test [4]; 1.25 in [5]; 1.74 in test [6]. In addition, the composite z-score in test [7] was 1.11; in [9] it was 1.54; in test [10], -0.194. The z-score in test [8] was -0.989 (inactive).

Take `COCC(=C=CC[C@@H](O)c1ccc(OCCO)cc1)C[C@@H](O)c1ccccn1`: the composite z-score in test [1] was -0.212; in [2], -0.116; in [3] it was -0.0633; in test [4] it was 0.923; in [5], 0.687; in [6], 1. In addition, the values for the composite z-score in [7], in test [9] and in [10] were 1.24, 0.423 and -0.236, respectively. The z-score in test [8] was 1.33 (inactive).

For `CO[C@H]1O[C@H](CO)[C@@H](OC(=O)Nc2cccc(F)c2)[C@H](OC(=O)Nc2ccccc2)[C@H]1OC(=O)Nc1ccccc1`, the composite z-score in [1] was -0.246; in [2], 1.35; in test [3] it was 0.0664; in test [4] it was 0.466; in test [5] it was 1.07; in test [6], 0.981. In addition, the composite z-score in test [7] is 1.36; in test [9], 0.724; in [10] it was -0.191. The z-score in test [8] was 0.746 (inactive).

Consider `CC[C@@H]1C=C(C(=O)O)[C@H](c2cccc3ccccc23)N1S(=O)(=O)c1ccc(C)cc1`, for which the composite z-score is -0.0805 in [1]; -0.26 in test [2]; -0.0162 in test [3]; 0.184 in [4]; 0.709 in [5]; 1.94 in [6]. Besides, the composite z-score is 0.573 in [7], 0.279 in test [9] and -0.0645 in [10]. The z-score in test [8] is -3.41 (inactive).

`CCCC1(C(=O)OC)C=C2C(=C(c3ccccc3)C(=O)C2C)CN1` (stereo not given): the composite z-score was 1.43 in [1]; -0.289 in [2]; -0.0869 in test [3]; -0.121 in test [4]; 0.725 in test [5]; 0.768 in test [6]. Also, the composite z-score was 0.861 in test [7], 0.387 in [9] and 0.154 in [10]. Besides, the z-score in test [8] is 2.51 (inactive).

For the molecule `CN(C)CCCCCCNC(=O)[C@@H]1C[C@@H]2C(=O)N3CCC[C@H]3C(=O)N2[C@@H]1c1ccc(O)cc1`, the composite z-score in test [1] was determined as 0.675; in test [2] it was 1.9; in test [3], 0.0923; in test [4], 1.18; in test [5], 0.697; in test [6], 0.543. Also, the composite z-score in test [7] came out at 1.35; in test [9], 0.886; in [10], 0.124. Further, the z-score in [8] is 1.53 (inactive).

On to `COCCCNC(=O)[C@@H]1c2ccccc2C(=O)N(Cc2ccccc2OC)[C@H]1c1ccc(CO)cc1`, for which the composite z-score was -0.169 in test [1]; 0.64 in test [2]; -0.0021 in [3]; 0.584 in test [4]; 0.239 in test [5]; 1.8 in test [6]. Moreover, the results for the composite z-score in test [7], in test [9] and in [10] were 1.34, -0.0311 and -0.0645, respectively. In [8], the z-score is -1.57 (inactive).

`CC[C@@H]1C=C(C(=O)O)[C@H](c2ccc(C)cc2)N1S(=O)(=O)c1ccc(C)cc1`: the composite z-score was -0.139 in test [1]; 0.719 in test [2]; -0.0246 in test [3]; -0.256 in test [4]; 1.1 in test [5]; 0.929 in test [6]. Moreover, the composite z-score in [7] worked out at 1.29; in [9], 0.593; in test [10], 0.126. Also, the z-score in [8] is -0.143 (inactive).

For the molecule `CC(c1ccccc1)C(O)C1C=CC2C(=O)N(C)C(=O)C2N1NC(=O)OC(C)(C)C` (stereo not given), the composite z-score was 0.301 in [1]; 0.518 in test [2]; 0.225 in [3]; 0.626 in [4]; 1.21 in test [5]; 1.91 in test [6]. In addition, the figures for the composite z-score in test [7], in test [9] and in test [10] were 1.17, 1.14 and -0.0645, respectively. Besides, the z-score in [8] is 1.89 (inactive).
